# Measurements as given in ChEMBL document CHEMBL3988442, “University of Dundee, Small-Polar-MMV Screening Library” (2021).
# The campaign covered roughly 53,000 compounds. About 900 (1.7%) showed an effect of 50% or more. The entries come from a sample that favours strong results as a whole.
# Tested on: Mycobacterium tuberculosis
# Test: Cornell - Phenotypic assay to identify agents that inhibit growth of Mycobacterium tuberculosis
# Type: functional
# Design: scale not given: direction of the effect not stated beside the values
# Conditions: 10 mM as filed; unlikely as a test dose
row,Compound,Percent Effect
1,COc1cc(C)nc(N2CCN(C(=O)c3ccn(C)c(=O)c3)CC2)n1,29.4%
2,CC(C)CNC(=O)c1cc2c(s1)CCN2S(C)(=O)=O,-19.48%
3,Cc1cc2ccccc2n1CCC(=O)N1CCC2(CC1)CNC(=O)C2,-9.599%
4,COc1ccc(CNCCc2ccn(-c3ccccc3)n2)cc1O,107.6%
5,Cc1cn2c(n1)CCC(NC(=O)Cn1cncn1)C2 (stereo not drawn),-12.63%
6,Cc1ccc(N2N=C(C(=O)NCC3CC3)S(=O)(=O)c3cccnc32)cc1,11.26%
7,CCn1cc(CN2CCCN(C(=O)CCc3ccccc3)CC2)cn1,-0.8409%
8,Cc1cc(CN(C)Cc2csc(-c3ccc(C(C)C)cc3)n2)no1,47.23%
9,O=C(Cc1ccon1)Nc1cncc(Br)c1O,58.04%
10,CC(C)CCCNC(=O)Nc1ccc(F)c(C(N)=O)c1,-8.199%
11,O=C(CS(=O)(=O)Cc1cc(Cl)c2c(c1)OCO2)N1CCCCCC1,-3.371%
12,O=C1CC(c2ccsc2)c2sc(C(=O)O)c(-c3ccccc3)c2N1 (stereo not drawn),-23.75%
13,CC(C)CCc1n[nH]c(C(=O)O)c1Cl,-0.9753%
14,CCc1cc(N(C)Cc2cc[nH]n2)n2nc(C)c(C)c2n1,4.829%
15,Cc1ccc(-n2cc(S(=O)(=O)Nc3cccc(C(=O)O)c3C)cn2)cc1,9.419%
16,CN(C)C(=O)CN1C[C@H]2CN(Cc3cccc(F)c3)C(=O)[C@H]2C1.O=C(O)C(F)(F)F,15.1%
17,Cc1cc(C)nc(N2CCC(Cn3cc(C(N)=O)cn3)CC2)n1,-23.62%
18,Cc1cc(N2CCC(CO)(CC3CCCCO3)CC2)nc2ccccc12 (stereo not drawn),-1.855%
19,O=C(O)C(F)(F)F.c1coc(CN2CCCn3c(nnc3Cn3cccc3)C2)c1,21.05%
20,CN(Cc1ccc(-n2cccn2)cc1)C(=O)CCC(F)(F)F,-2.335%
21,Cc1cnn(CC2CN(CCc3ccccn3)CCO2)c1 (stereo not drawn),-8.826%
22,CCCC(=O)N(CCCN1CCOCC1)c1nc2c(Cl)cccc2s1.Cl,9.811%
23,Cc1nn(C)cc1S(=O)(=O)N[C@@H]1CCC[C@@H](N2CCCC2)[C@@H]1O,19.92%

row,Compound,Percent Effect
1,O=C(O)C(F)(F)F.O=C(O)C(F)(F)F.c1cc(CN2C[C@@H]3OCCN(CC4CC4)[C@@H]3C2)n[nH]1,4.885%
2,COc1cccc(CCC2CCCN(C(=O)c3ccccn3)C2)c1 (stereo not drawn),5.867%
3,c1ncc(CN2CC(Cc3nccc4cc[nH]c34)C2)cn1,24.55%
4,CC(C)C[C@@H]1N[C@H](C(=O)NCC2CC2)Cc2c[nH]c3cccc1c23,40.17%
5,CCCc1nnc(N2CCN(c3ccccc3F)CC2)o1,-12.77%
6,O=S1(=O)C[C@@H]2[C@H](C1)N(Cc1cc(Cl)cc(Cl)c1)CCN2CC1CC1,85.08%
7,Cc1nn(C)c(Oc2ccccc2)c1CNC1CCCCNC1=O (stereo not drawn),-7.334%
8,O=C(NC1CCN(CC2CCCC2)C1)N1CCC(OCC2CC2)CC1 (stereo not drawn),51.36%
9,COc1ccc(CN2CCn3cc(CN4CCN(C)CC4)nc3C2)cc1.O=C(O)C(F)(F)F.O=C(O)C(F)(F)F.O=C(O)C(F)(F)F,3.435%
10,O=C(O)C(F)(F)F.O=C([C@H]1C[C@@H]2CCN(c3cccc(F)c3)C[C@H]2O1)N1CCCC1,12.3%
11,CCNC(=O)NC(=O)CNC(C)(C)c1ccc2c(c1)OCCO2,27.43%
12,CCOCCCn1c(NC(=O)c2cnn(C)c2)nc2ccccc21,87.33%
13,COCc1nnc(C(=O)N2CCC(N3CCCCC3)CC2)o1,-29.51%
14,Cc1cc(N2CCSCC2)ccc1NC(=O)N(CCO)C1CC1,109.4%
15,CCCS(=O)(=O)N1CCC(NC(=O)c2cc(CC)c(C)s2)CC1,-14.58%
16,Cl.c1csc(-c2noc(C3CCCNC3)n2)c1 (stereo not drawn),9.745%
17,CC(C)C[C@H](N)COc1cccc(F)c1Oc1cccc(Cl)c1,106.7%
18,COc1cc([C@@H]2N[C@H](c3nccs3)Cc3ccsc32)cc(OC)c1OC,44.3%
19,O=C(COC[C@]12COC[C@H]1CN(C1CCC1)C2)N1CCCC1.O=C(O)C(F)(F)F,-23.94%
20,O=C(NCc1ccccc1Cn1cncn1)C1CCCC1,0.5526%
21,COc1nsc2nc(C3CCCN3c3ncccn3)ccc12 (stereo not drawn),56.9%
22,CC(c1nccs1)N(C)S(=O)(=O)NCc1ccccc1 (stereo not drawn),-14.93%
23,CS(=O)(=O)CCSc1n[nH]c(-c2ccc3c(c2)CCC3)n1,22.85%

row,Compound,Percent Effect
1,CC1c2ccc(F)cc2CCN1C(=O)c1nc(=O)[nH][nH]1 (stereo not drawn),10.03%
2,N#Cc1c(Cl)nsc1NCc1ccc(N2CCCC(C(N)=O)C2)cc1 (stereo not drawn),80.86%
3,Cc1cc(-c2ccnn2C)nc(C2CCCN(S(C)(=O)=O)C2)n1 (stereo not drawn),51.61%
4,Cc1ccc(-c2cc(N)c(=O)n(CC(=O)NCC3CCCCC3)n2)s1,31.53%
5,CCCOc1ccc(Cl)cc1C(=O)N1CCC(n2cncn2)CC1,-8.806%
6,COc1cc(CNCc2c(C)nn(C)c2N(C)C)ccn1,97.38%
7,Cn1cc(-c2nc(C(=O)N3CCCC3c3cnn(C)c3)cs2)cn1 (stereo not drawn),20.68%
8,CCN1Cc2cc3c(cc2NCCC1=O)OCO3,-32.17%
9,Cc1nn(C)cc1-c1cc(C(F)(F)F)nc(NC2CCCCC2)n1,22.2%
10,N#CCc1ccc(NC(=O)CNc2ccc(Br)cc2F)cc1,10.15%
11,COCc1cc(N2CCc3onc(-c4cccc(OC)c4)c3C2)ncn1,25.42%
12,CCNC(c1ccc(C)cc1)c1cccnc1 (stereo not drawn),-8.954%
13,Cc1noc(NC(=O)c2ccc(C)c(F)c2)n1,108.6%
14,Cc1cnn(CC2CCCN2CCCc2nc3ccccc3o2)c1 (stereo not drawn),32.71%
15,Cl.O=C(NCCn1nc(C2CCNC2)c2cccnc21)c1ccccn1 (stereo not drawn),-9.907%
16,CC(C)C(=O)N1CCC(c2c(C(N)=O)sc3ccccc23)C1 (stereo not drawn),-20.56%
17,Cc1cc(C)n(C2CCN(Cc3nc4ccccc4n3C)CC2)n1,18.24%
18,CN(C)S(=O)(=O)N1CCN(c2ccnc(N3CCCCC3)n2)CC1,38.93%
19,CSCC(CCO)Nc1nc(C(F)F)nc2ccccc12 (stereo not drawn),41.07%
20,CC(C)N1CC[C@@](C)(O)[C@H](n2ccc(=O)[nH]c2=O)C1,-3.084%
21,COc1cccc(/C=C/CCN2CCCN(C(C)=O)CC2)c1,68.14%
22,O=C(Cn1ccc2ccccc21)N1CCC(Oc2ncccc2Br)CC1,58.45%
